# PMC5540273 (PLoS ONE, 2017)
# Columns and labels:
# IKK-beta = tested on: T1, IKK-beta
# T1 construct: gene IKBKB
# GRK3 = tested on: T2, GRK3
# T2 construct: gene ADRBK2
# HASPIN = tested on: T3, HASPIN
# T3 construct: gene GSG2
# IKK-alpha = tested on: T4, IKK-alpha
# T4 construct: gene CHUK
# [1] = tested on: JAK1(JH1domain-catalytic)
# 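Further: kd values determined as follow-up on hits from a single-replicate KINOMEscan panel screen.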
smiles,measurement,setting,value
COc1cccc(-c2cc(-c3c[nH]nc3-c3ccccn3)ccn2)c1 [GW680338],Kd,FLT4,> 10 µM
O=C(O)COc1ncnc2cc(-c3ccc4[nH]ncc4c3)sc12,Kd,FRK,> 10 µM
same,Kd,FYN,> 10 µM
CC(=O)Nc1nc2cnc(Nc3cc(NC(=O)c4cccc(CCC#N)c4)ccc3C)nc2s1,Kd,FRK,> 10 µM
CC(C)(C)c1ccc(C(=O)Nc2cn3cc(Cl)ccc3n2)cc1,Kd,FYN,> 10 µM
same,Kd,IKK-beta,> 10 µM
CCCc1ccc(S(=O)(=O)NC2CCN(c3ccnc(Nc4ccc(F)cc4)n3)C2)cc1 (centres unmarked) [GSK1379715],Kd,GRK1,> 10 µM
Clc1cc(Cl)cc(Nc2ccnc(Nc3cc(Cl)cc(Cl)c3)n2)c1 [GSK175726],Kd,GRK1,> 10 µM
O=C(Nc1ccc2c(c1)OCO2)NC1CCN(c2ccnc(Nc3ccc(F)cc3)n2)C1 (centres unmarked) [GSK1379724],Kd,GRK3,> 10 µM
Cc1ccc(NC(=O)Nc2cc(C(C)(C)C)nn2-c2ccccc2)cc1 [GSK1014915],Kd,GRK3,> 10 µM
Cc1csc(-c2nc(Nc3ccncc3)c3ccccc3n2)n1 [GW869640],Kd,HASPIN,0.077 µM
O=C1NC(=O)C(N2CCc3ccccc32)=C1c1ccccc1Cl [SB-373598],Kd,HASPIN,> 10 µM
same,Kd,IKK-alpha,> 10 µM
Cc1nnc(-c2ccc3occ(-c4ccc(S(C)=O)cc4)c3c2)[nH]1 (centres unmarked),Kd,HIPK2,0.32 µM
same,Kd,HIPK3,0.34 µM
Cc1c(O)cccc1Nc1ccnc2ccc(C(F)(F)F)cc12.Cl [GW466413],Kd,HUNK,> 10 µM
O=S(=O)(c1ccc(-c2ccnc3[nH]ccc23)cc1)N1CCCC1 [GSK846226],Kd,IKK-beta,0.27 µM
COc1cc2ncnc(Nc3ccc4nc(-c5ccccc5)[nH]c4c3)c2cc1OC.Cl [GW282450],Kd,INSR,> 10 µM
Cc1cc(N2Cc3ccccc3C2)nc(Nc2ccc(S(=O)(=O)N3CCOCC3)cc2)n1.Cl [GSK1669917],Kd,INSR,> 10 µM
Cc1c(Cn2ccn3c(=O)cc(N4CCOCC4)nc23)cccc1C(F)(F)F [GSK2289044],Kd,[1],> 10 µM
